Source: PubChem BioAssay AID1159580 (chemical genetic matrix, 2015)
Several values for one entry are separate records, joined by “and”; a condition that tells them apart may be missing. Identical values can stand only once. Screen size: about 5,500 compounds; about 2,000 (36%) were called active. About 18% were inconclusive and are not listed. Rule as the data show it: active = normalized growth mostly below about 0.91 (no sharp cut-off); inconclusive = no clear call, values can overlap the other calls; inactive = mostly above about 0.92. The list shows a part of the results.

Assay: chemical genetic growth profiling, strain panel (AID 1159580);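 also: tested at 20 µM; growth read once vehicle control cultures reached saturation at 30 °C; 1 = growth at the plate median or of vehicle wells; lower values mean less growth of the strain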
Conditions: S. cerevisiae deletion strains, growth OD

Measured: normalized growth

CC1O[C@@H](Oc2c(-c3ccc(O)c(O)c3)oc3cc(O)cc(O)c3c2=O)[C@H](O)[C@H](O)[C@H]1O (some centres not stated)
inactive: locus YAL013W, strain DEP1, hits give low values 1 | locus YAL021C, strain ccr4, hits give low values 1 | locus YAL026C, strain drs2, hits give low values 0.996 | locus YAL030W, strain snc1, hits give low values 0.999 | locus YBL061C, strain skt5, hits give low values 0.993 | locus YBR009C, strain hhf1, hits give low values 0.99 | locus YBR021W, strain FUR4, hits give low values 1.01 | locus YBR023C, strain chs3, hits give low values 0.995 | locus YBR171W, strain sec66, hits give low values 0.971 | locus YBR229C, strain ROT2, hits give low values 1 | locus YBR231C, strain swc5, hits give low values 0.985 | locus YBR279W, strain paf1, hits give low values 0.995 | locus YCL011C, strain gbp2, hits give low values 0.997 | locus YCL016C, strain dcc1, hits give low values 0.993 | locus YCL029C, strain bik1, hits give low values 0.978 | locus YCL061C, strain MRC1, hits give low values 0.985 | locus YCL069W, strain vba3, hits give low values 0.991 | locus YCR088W, strain abp1, hits give low values 0.985 | locus YDL005C, strain med2, hits give low values 0.979 | locus YDL035C, strain GPR1, hits give low values 1 | locus YDL040C, strain nat1, hits give low values 0.984 | locus YDL074C, strain BRE1, hits give low values 0.965 | locus YDL101C, strain DUN1, hits give low values 0.991 | locus YDL134C, strain PPH21, hits give low values 1 | locus YDL185W, strain tfp1, hits give low values 0.956 | locus YDL192W, strain arf1, hits give low values 0.985 | locus YDR001C, strain nth1, hits give low values 0.999 | locus YDR069C, strain doa4, hits give low values 0.985 | locus YDR101C, strain arx1, hits give low values 0.999 | locus YDR137W, strain rgp1, hits give low values 1.01 | locus YDR150W, strain NUM1, hits give low values 0.998 | locus YDR159W, strain sac3, hits give low values 0.97 | locus YDR162C, strain NBP2, hits give low values 1 | locus YDR195W, strain ref2 0.967 | locus YDR297W, strain sur2, hits give low values 0.987 | locus YDR318W, strain mcm21, hits give low values 0.986 | locus YDR334W, strain swr1, hits give low values 0.995 | locus YDR335W, strain msn5, hits give low values 1 | locus YDR388W, hits give low values 0.994 | locus YDR392W, strain spt3, hits give low values 0.98 | locus YDR502C, strain sam2, hits give low values 1.01 | locus YEL003W, strain gim4, hits give low values 0.994 | locus YEL037C, strain rad23, hits give low values 0.997 | locus YEL061C, strain CIN8 (second series), hits give low values 0.995 | locus YEL061C, strain CIN8, hits give low values 0.996 | locus YER015W, strain faa2, hits give low values 0.973 | locus YER016W, strain bim1, hits give low values 0.994 | locus YER110C, hits give low values 0.993 | locus YER111C, strain swi4, hits give low values 0.997 | locus YER155C, strain BEM2 (second series), hits give low values 0.982 | locus YER155C, strain BEM2, hits give low values 0.995 | locus YER167W, strain BCK2, hits give low values 0.999 | locus YFR010W, strain ubp6, hits give low values 0.988 | locus YGL078C, strain dbp3, hits give low values 0.992 | locus YGL086W, strain mad1, hits give low values 1.03 | locus YGL167C, strain pmr1, hits give low values 0.99 | locus YGL173C, strain kem1, hits give low values 0.979 | locus YGL227W, strain vid30, hits give low values 0.979 | locus YGL240W, strain doc1, hits give low values 0.976 | locus YGL248W, strain PDE1, hits give low values 1 | locus YGL253W, strain hxk2, hits give low values 0.985 | locus YGR078C, strain PAC10, hits give low values 0.98 | locus YGR135W, strain pre9, hits give low values 0.989 | locus YGR229C, strain SMI1, hits give low values 1 | locus YGR252W, strain gcn5, hits give low values 1.18 | locus YHR013C, strain ard1, hits give low values 0.982 | locus YHR027C, strain rpn1, hits give low values 0.988 | locus YHR030C, strain SLT2, hits give low values 0.997 and 0.954 | locus YHR079C, strain IRE1 (second series), hits give low values 0.989 | locus YHR079C, strain IRE1, hits give low values 0.962 | locus YHR094C, strain hxt1, hits give low values 0.982 | locus YHR129C, strain ARP1, hits give low values 0.987 | locus YHR142W, strain chs7, hits give low values 0.995 | locus YHR200W, strain rpn10, hits give low values 0.986 | locus YIL066C, strain RNR3, hits give low values 1 | locus YIL073C, strain SPO22, hits give low values 0.95 | locus YIL125W, strain kgd1, hits give low values 0.987 | locus YIR030C, strain dcg1, hits give low values 0.991 | locus YJL092W, strain hpr5, hits give low values 0.985 | locus YJL095W, strain BCK1 (second series), hits give low values 0.998 | locus YJL095W, strain BCK1, hits give low values 0.952 and 0.984 | locus YJL115W, strain asf1, hits give low values 0.991 | locus YJL129C, strain trk1, hits give low values 1 | locus YJL134W, strain LCB3, hits give low values 0.997 | locus YJL154C, strain vps35, hits give low values 0.993 | locus YJL164C, strain tpk1, hits give low values 0.984 | locus YJL166W, strain qcr8, hits give low values 0.994 | locus YJL168C, strain set2, hits give low values 0.996 | locus YJL187C, strain SWE1 (second series), hits give low values 0.988 | locus YJL187C, strain SWE1, hits give low values 0.989 | locus YJR043C, strain POL32, hits give low values 0.987 | locus YJR066W, strain TOR1, hits give low values 0.922
